Screening results: PubChem BioAssay, several laboratories
In the library only some 5.7% were active in any assay of this set; here they are far more common.
A340 absorber: absorbance at 340 nm; compound absorbance at 340 nm, fold over control; fold change at 10 µM; 65,000 tested, under 10 active; AID 708;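 active = at 10 µM dose, initial 340 nm absorbance at least 2 fold that of control wells; inactive = change under 2 fold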;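 also: initial absorbance extrapolated from kinetic A340 decline of NADH oxidation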
NADH coupling: inhibition of NAD/NADH coupling enzymes, library profiling. coupled PK/LDH NADH assays, four targets. IC50, µM (doses to about 10 µM). 65,000 tested, 0.02% active;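 active = single-dose screening hits from any of four coupled enzyme assays that gave an IC50 when retested across doses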;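 also: the DPM-DC format reads NADH fluorescence rather than 340 nm absorbance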
DUSP1 inh: inhibitors of human MKP-1 phosphatase. P28562. recombinant MKP-1, OMFP hydrolysis fluorescence. inhibition, %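 (compounds tested at a single concentration somewhere between 10 and 100 µM)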. 65,000 tested, 0.15% active. AID 374;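 active = inhibition above about 50%, limit read from the data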
Target sequence (P28562 whole entry, looked up): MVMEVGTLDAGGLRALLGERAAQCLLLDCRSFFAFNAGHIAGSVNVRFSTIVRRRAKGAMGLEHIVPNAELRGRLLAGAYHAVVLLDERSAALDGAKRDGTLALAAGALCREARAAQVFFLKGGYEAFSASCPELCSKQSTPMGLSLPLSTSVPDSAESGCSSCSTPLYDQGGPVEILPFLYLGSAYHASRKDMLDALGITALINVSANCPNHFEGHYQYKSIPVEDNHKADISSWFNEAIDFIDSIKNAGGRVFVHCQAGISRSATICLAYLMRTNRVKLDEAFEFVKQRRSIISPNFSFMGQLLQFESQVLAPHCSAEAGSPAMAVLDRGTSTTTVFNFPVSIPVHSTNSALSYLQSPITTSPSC
Hsp90 inh: displaces geldanamycin probe from tumor Hsp90 | P07900 | NCI-N417 lysate Hsp90, Cy3B-geldanamycin FP displacement | inhibition, % at 30 µM | 64,000 tested, 0.35% active;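 active = inhibition above 50%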
Autofluor 339: intrinsic fluorescence of library compounds, ex339/em460 – biochemical, MLSMR library, data from DPM-DC assay, artefact control, profiling panel. AID 709. compound autofluorescence, ex339/em460 nm, NADH buffer; stronger effect = higher value; 1 = no-compound wells, NADH background. 65,000 tested, 5.5% active. fluorescence fold increase at 10 µM;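 active = at 10 µM, mean starting fluorescence two-fold or more over control wells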;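 also: signal is the first read of a kinetic run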
Cdc25B inh: human M-phase inducer phosphatase 2 inhibition | recombinant Cdc25B, OMFP fluorescence Ex485/Em525 | inhibition, %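 (compounds tested at 10 µM final in the well)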 | P30305 | 65,000 tested, 0.1% active; in the data active = inhibition above about 50%
Numbers stand for hits.

`c1ccc(C(c2nnnn2C2CCCCC2)N2CCc3ccccc3C2)nc1` (configuration not stated) gave A340 absorber inactive, NADH coupling inactive, DUSP1 inh inactive, Hsp90 inh inactive, Autofluor 339 4 and Cdc25B inh inactive.
Screening Nc1c(C(=O)NCCN2CCOCC2)c2nc3ccccc3nc2n1CCc1ccccc1 returned A340 absorber inactive, NADH coupling inactive, DUSP1 inh inconclusive, Hsp90 inh inactive, Autofluor 339 3.9 and Cdc25B inh inactive.
Screening COC(=O)c1cc2nc(-c3ccc(OC)cc3)cc(C(F)(F)F)n2n1 returned A340 absorber inactive, NADH coupling inactive, DUSP1 inh inactive, Hsp90 inh inactive, Autofluor 339 2.2 and Cdc25B inh inactive.
Screening CCn1c(=O)[nH]c2cc(C(=O)N3CCN(c4ccccc4)CC3)ccc2c1=O returned A340 absorber inactive, NADH coupling inactive, DUSP1 inh inactive, Hsp90 inh inactive, Autofluor 339 inactive and Cdc25B inh inactive.
`CCCCCCCCCC[Si](C)(C)CCC(=O)NC(Cc1ccc(C)cc1)c1ccccc1` (configuration not stated) gave Hsp90 inh inactive.
For Clc1ccccc1CSc1ncccn1 the results were A340 absorber inactive, NADH coupling inactive, DUSP1 inh inactive, Hsp90 inh inactive, Autofluor 339 inactive and Cdc25B inh inactive.
Screening CCOCCCNC(=O)c1cc2c(=O)n3cccc(C)c3nc2n1C returned A340 absorber inactive, NADH coupling inactive, DUSP1 inh inactive, Hsp90 inh inactive, Autofluor 339 2.08 and Cdc25B inh inactive.
Screening Cc1ccc(C(N)=S)c(C)c1 returned A340 absorber inactive, NADH coupling inactive, DUSP1 inh inactive, Hsp90 inh inactive, Autofluor 339 inactive and Cdc25B inh inactive.
For CCOc1ccc2[nH]c(=O)c(CN(CCc3ccccc3)C(=O)c3cnccn3)cc2c1 the results were A340 absorber inactive, NADH coupling inactive, DUSP1 inh inactive, Hsp90 inh inactive, Autofluor 339 inactive and Cdc25B inh inactive.
`Cc1nn(-c2ccc(F)cc2F)c2c1-c1nc(N3CCCC3)ncc1CC2` gave A340 absorber inactive, NADH coupling inactive, DUSP1 inh inactive, Hsp90 inh inactive, Autofluor 339 5.1 and Cdc25B inh inactive.
Screening N#Cc1c(-c2ccccc2)cc(C2CC2)nc1N returned A340 absorber inactive, NADH coupling inactive, DUSP1 inh inactive, Hsp90 inh inactive, Autofluor 339 3.6 and Cdc25B inh inactive.
Screening Nc1c(C(=O)NCCN2CCOCC2)c2nc3ccccc3nc2n1-c1ccccc1 returned A340 absorber inactive, NADH coupling inactive, DUSP1 inh inactive, Hsp90 inh inactive, Autofluor 339 3.9 and Cdc25B inh inactive.
For COc1ccccc1-c1nnc2sc(-c3ccc(N(C)C)cc3)nn12 the results were A340 absorber inactive, NADH coupling inactive, DUSP1 inh inactive, Hsp90 inh inactive, Autofluor 339 2.3 and Cdc25B inh inactive.
For COc1ccc2oc(C(=O)C3CC3)c(NC(=O)CCCN3C(=O)c4ccccc4C3=O)c2c1 the results were A340 absorber inactive, NADH coupling inactive, DUSP1 inh inactive, Hsp90 inh inactive, Autofluor 339 inactive and Cdc25B inh inactive.
`O=C(O)c1cc2c(s1)-c1ccccc1OC2` gave A340 absorber inactive, NADH coupling inactive, DUSP1 inh inactive, Autofluor 339 2.2 and Cdc25B inh inactive.
For CCOc1ccc2[nH]c(=O)c(CN(Cc3ccc(F)cc3)C(=O)N3CCCC3)cc2c1 the results were A340 absorber inactive, NADH coupling inactive, DUSP1 inh inactive, Hsp90 inh inactive, Autofluor 339 2.8 and Cdc25B inh inactive.
For CN1CCN(c2ccc(Cl)cc2NS(=O)(=O)c2ccccc2Cl)CC1 the results were A340 absorber inactive, NADH coupling inactive, DUSP1 inh inactive, Hsp90 inh inactive, Autofluor 339 inactive and Cdc25B inh inactive.
`CC1CCC(NC(=O)c2cc3c(s2)CS(=O)(=O)C3)CC1` (configuration not stated) gave A340 absorber inactive, NADH coupling inactive, DUSP1 inh inactive, Hsp90 inh inactive, Autofluor 339 inactive and Cdc25B inh inactive.
Cc1cc(-c2ccccc2)nc(N2CCC(C(=O)NC(C)C)CC2)n1 was read as A340 absorber inactive, NADH coupling inactive, DUSP1 inh inactive, Hsp90 inh inactive, Autofluor 339 3.3 and Cdc25B inh inactive.
`O=C(Nc1cccc2ccccc12)OC1C=CS(=O)(=O)C1` (configuration not stated) gave A340 absorber inactive, NADH coupling inactive, DUSP1 inh inactive, Hsp90 inh inactive, Autofluor 339 inactive and Cdc25B inh inactive.
CCOC(=O)N1CCC(Nc2cc(C)nc3c(-c4ccccc4OC)c(C)nn23)CC1 was read as A340 absorber inactive, NADH coupling inactive, DUSP1 inh inactive, Hsp90 inh inactive, Autofluor 339 inactive and Cdc25B inh inactive.
For Cc1c(O)c(CN2CCCC2)cc2c3c(c(=O)oc12)CCC3 the results were A340 absorber inactive, NADH coupling inactive, DUSP1 inh inactive, Hsp90 inh inactive, Autofluor 339 3.7 and Cdc25B inh inactive.
For CCCCCCNC(=O)Cc1nc2nc(C)cc(C)n2n1 the results were A340 absorber inactive, NADH coupling inactive, DUSP1 inh inactive, Hsp90 inh inactive, Autofluor 339 inactive and Cdc25B inh inactive.
`CC(=O)Nc1cc2nn(-c3ccccc3)nc2cc1Cl` gave A340 absorber inactive, NADH coupling inactive, DUSP1 inh inactive, Autofluor 339 2.3 and Cdc25B inh inactive.
[N-]=[N+]=Nc1ccc(C(=O)CSC[C@H](NC(=O)CC[C@H](N)C(=O)O)C(=O)NCC(=O)O)cc1 was read as Hsp90 inh inactive.
O=C(CSc1nnc(CNC(=O)c2cccs2)o1)Nc1cccc(C(F)(F)F)c1 was read as A340 absorber inactive, NADH coupling inactive, DUSP1 inh inactive, Hsp90 inh inactive, Autofluor 339 inactive and Cdc25B inh inactive.
For Cn1c(=O)c2c(nc(NCCO)n2CCc2ccccc2)n(C)c1=O the results were A340 absorber inactive, NADH coupling inactive, DUSP1 inh inactive, Hsp90 inh inactive, Autofluor 339 inactive and Cdc25B inh inactive.
For Cc1cccn2c(=O)c(C=Nc3ccc(Cl)cc3)c(NCCO)nc12 the results were A340 absorber inactive, NADH coupling inactive, DUSP1 inh inactive, Hsp90 inh inactive, Autofluor 339 2.7 and Cdc25B inh inactive.
CCOC(=O)c1cc2c(=O)n3cccc(C)c3nc2n(C)c1=N was read as A340 absorber inactive, NADH coupling inactive, DUSP1 inh inactive, Hsp90 inh inactive, Autofluor 339 inactive and Cdc25B inh inactive.
Screening COc1ccc(-c2nc(CN3CCC(C(=O)NC(C)C)CC3)c(C)o2)cc1OC returned A340 absorber inactive, NADH coupling inactive, DUSP1 inh inactive, Hsp90 inh inactive, Autofluor 339 inactive and Cdc25B inh inactive.
`Cn1c(C(=O)N2CCc3ccccc32)cc2c(=O)n3ccccc3nc21` gave A340 absorber inactive, NADH coupling inactive, DUSP1 inh inactive, Hsp90 inh inactive, Autofluor 339 inactive and Cdc25B inh inactive.
